Source: PubChem
The sample as a whole holds a higher share of hits than the screen did.
HIV RNase H inh-1: blocks HIV-1 RNase H cleavage of RNA/DNA duplex | P04585 | RT-RNase H RNA/DNA duplex cleavage, fluorescence | inhibition, % at 10 µM | AID 565 | 65,000 compounds, 1.9% hits; in the data active means inhibition above about 50%
HIV RNase H inh-2: confirmation of HIV-1 reverse transcriptase RNase H inhibitors | shares compounds with HIV RNase H inh-1 | Recombinant RT RNase H, fluorescent RNA/DNA duplex cleavage | inhibition, % at 10 µM | 1,000 compounds, 39% hits; in the data active means inhibition above about 48%; inconclusive means no clear call, values can overlap the other calls
Starred values were filed as active, the others as inactive; ? = inconclusive.

SMILES	HIV RNase H inh-1	others
Cc1csc(NC(=O)c2c(O)c3cccc4c3n(c2=O)CCC4)n1	-6
CCCc1ccccc1OCCNC(C)=O	6
c1ccc2sc(N3CN(CCN4CCOCC4)CN(c4nc5ccccc5s4)C3)nc2c1	-43
CCc1ccccc1N1CSC2=C(C#N)C(c3cc(OC)c(OC)cc3OC)CC(=O)N2C1 (configuration not stated)	79*	HIV RNase H inh-2=63*
CC1CCN(c2nc3ccc(C(=O)O)cc3s2)CC1	-11
Cc1cc(-c2nc3c4c5c(sc4[nH]c(=O)n3n2)CCC5)c(C)o1	81*	HIV RNase H inh-2=?
O=S(=O)(c1ccc(S(=O)(=O)N2CCN(C/C=C/c3ccccc3)CC2)cc1)N1CCCC1	59*	HIV RNase H inh-2=56*
CCc1cc2cc3c(cc2nc1SCC(=O)Nc1cc(C)on1)OCO3	15
CC1Cc2ccccc2N1Cc1nc2scc(-c3cccs3)c2c(=O)[nH]1 (configuration not stated)	27
Cc1ccc(C2C(C#N)=C(N)SC(N)=C2C#N)cc1	67*	HIV RNase H inh-2=26
C=CCNC(=O)c1c(N)n(-c2ccc3c(c2)OCO3)c2nc3ccccc3nc12	57*	HIV RNase H inh-2=54*
O=C(Cn1cc2c(n1)CCCC2)Nc1cc(-c2cccc(Cl)c2)no1	0
CC(C)NC(=O)c1ccc(CS(=O)(=O)c2ccc(Br)cc2)o1	-5
COc1ccc(OC)c(C2C3CN(C(C)C)CC=C3C(C#N)=C(N)C2(C#N)C#N)c1 (configuration not stated)	18
Cn1nnnc1SCCOc1ccc(C#N)cc1	-8
COc1ccc(OC)c(C2CC(=O)NC(SC)=C2C#N)c1 (configuration not stated)	-38
CC1CN(C2CCN(S(=O)(=O)Cc3ccccc3)CC2)CC(C)O1 (configuration not stated)	15
COc1cc(OC)c(C2CC(=O)N3CN(C)CSC3=C2C#N)cc1OC (configuration not stated)	76*	HIV RNase H inh-2=57*
O=c1c2ccccc2nc2sc3ccccc3n12	-24
COc1ccccc1NC(=O)C1=C(C)Nc2nnnn2C1c1ccncc1 (configuration not stated)	-56
COc1ccc(CN(CCCN2CCOCC2)S(=O)(=O)N(C)C)cc1OC	-10
Cc1ccc(C(=O)c2cc(C)sc2NC(=O)CN2CCN(C(=O)c3ccco3)CC2)cc1	-2
NC(=O)c1c(N)sc(=S)n1-c1ccccc1	0
Cc1ccc(-c2nnn(CC(=O)N3CCCCC3)n2)c(-n2cnnn2)c1	82*	HIV RNase H inh-2=13
O=C(c1cccc2cccc(O)c12)N1CCCCC1	1
SMILES	HIV RNase H inh-1	others
O=C(NC1CC1)c1ccc(-c2nc3ccccc3s2)s1	-5
O=C(CSc1nnnn1Cc1ccccc1)Nc1ccc2c(c1)OCO2	-42
Brc1[nH]nc2ccccc12	-37
Cn1cccc1-c1nc2ccc(NC(=O)c3cccs3)cc2[nH]1	0
Cc1cc(C)nc(N2CCCC(C(=O)Nc3ccc4nc(C)c(C)nc4c3)C2)n1 (configuration not stated)	-3
CCn1c(=NC(=O)CN2C(=O)CCC2=O)sc2c(OC)ccc(OC)c21	-12
CC(C)OCCCNc1nc2c([nH]1)c(=O)n(C)c(=O)n2C	-2
CCOc1ccc(C2C=C(c3ccccc3)Nc3ncnn32)cc1 (configuration not stated)	0
O=C(O)c1cccc(C(=O)O)n1	17
C=Cn1ccnc1P(=S)(c1ccc2c(c1)c1ccccc1n2CC)c1nccn1C=C	45
c1ccc(CC2CCN(c3nc(N4CCOCC4)nc(N4CCOCC4)n3)CC2)cc1	-12
O=C(c1ccco1)N1CCN(C(=O)c2cc(-c3ccncc3)nc3ccc(Br)cc23)CC1	7
CC1(C)CC(=O)C(C(c2ccco2)C2C(=O)CC(C)(C)CC2=O)C(=O)C1	69*	HIV RNase H inh-2=32
CN(C)C(CNC(=O)NC1CCCCC1)c1cccnc1 (configuration not stated)	4
COC(=O)c1ccc(=O)n(Cc2ccco2)c1	-17
O=C(NCc1ccco1)c1csc2c1CCCCC2	-7
Cc1ccc2oc(=O)c3cnn(CC(=O)N4CCCc5ccccc54)c3c2c1	-12
CCCS(=O)(=O)N1CCCC(C(=O)N2CCN(C(=O)OCC)CC2)C1 (configuration not stated)	-32
CCOc1ccc(-c2nn3c(-c4ccc(OC)cc4)nnc3s2)cc1	-1
CCOc1ccccc1NC(=O)CC1NCCNC1=O (configuration not stated)	0
COc1ccc(C2CC(=O)N3C(=C2C#N)SCC3(O)c2ccccc2)cc1 (configuration not stated)	-4
CC(C)(C)c1cc(C(c2cccnc2)N2CCN(CCO)CC2)cc(C(C)(C)C)c1O (configuration not stated)	83*	HIV RNase H inh-2=-5
CC(C)C1Oc2ccccc2N(CC(=O)NCCCN2C(C)CCCC2C)C1=O (configuration not stated)	-5
COc1cc(C)c(S(=O)(=O)N2CCCC2)cc1C	-24
COc1cc(-c2nn3c(Cc4ccccc4)nnc3s2)cc(OC)c1OC	91*	HIV RNase H inh-2=80*
SMILES	HIV RNase H inh-1	others
COc1ccc2ccccc2c1C1CC(=O)N2CN(C)CSC2=C1C#N (configuration not stated)	68*	HIV RNase H inh-2=11
Cc1cc(=O)[nH]c(SCc2cc(=O)n3nc(C)sc3n2)n1	-6
Cc1ccc(C2CC(=O)N3CN(c4ccc(Br)cc4)CSC3=C2C#N)o1 (configuration not stated)	40
COC(=O)c1ccccc1NC(=O)CSc1nnc(CNS(=O)(=O)c2ccc(C)cc2)n1C	10
O=C(c1ccc2c(c1)ncn2C1CCCCCC1)N1CCC2(CC1)OCCO2	-6
O=C(Nc1nc(-c2cccnc2)cs1)c1ccc(S(=O)(=O)N2CCOCC2)cc1	-1
COc1ccc(C2(O)CCN(C(=O)c3ccc4c(c3)OCO4)CC2)cc1	-6
CC(C)=CC1C(C(=O)Nc2ccc(Br)cn2)C1(C)C (configuration not stated)	-9
COc1ccc(CN2CCN(c3ccccn3)CC2)cc1OCc1ccccc1	-2
CCOC(=O)CC(=O)CSc1nc2c(cc1C#N)CCCCC2	7
CC(C)C1C(C#N)=C(N)SC(N)=C1C#N	-8
CCn1cc(C(=O)NCCC2=CCCCC2)c(=O)c2cc(S(=O)(=O)N(C)C)ccc21	-9
Cc1c(C(=O)COC(C)(C)C)[nH]c2ccccc12	-3
O=C(CN1CCSCC1)N1CCc2[nH]c3ccc(Br)cc3c2C1	15
COc1ccc(C(=O)Nc2ccccc2-c2nnn(CC(=O)NCc3ccco3)n2)cc1	0
Cn1cc(C(=O)NCCc2ccccc2)c(=O)c2cc(S(=O)(=O)N3CCOCC3)ccc21	-5
C1CNCCNCCNCCN1	1
CCOC(=O)C1C(=O)NC(SCC(N)=O)=C(C#N)C1c1ccccc1OCC (configuration not stated)	66*	HIV RNase H inh-2=-1
Cc1cc(NC(=O)Cc2cccs2)no1	74*	HIV RNase H inh-2=37
Cc1nc(C)c(C(=O)Nc2nc3c(C)cccc3s2)o1	86*	HIV RNase H inh-2=68*
Cc1ccc(NC(=O)CCSc2nnc(-c3ccco3)o2)cc1	7
COC(=O)c1ccc(-n2nnnc2SCc2ccccc2OC)cc1	-27
N#CCn1c(C2CCCCC2)nc2ccccc2c1=O	-7
